This passage reports growth results from PubChem BioAssay (NCI).

Compounds without any hit were thinned out: in the full panel of roughly 83,000, 20% have a hit.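 For each line, cells grew in 96-well plates with the test compound present at a single concentration for 48 hours.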 A number with no mark means an inactive call. Active and inactive are the calls of the source. How the source made its calls: active means growth percent below 10; inactive means the rest.

For one experiment, the system named is ACHN renal. As to the kind of experiment: NCI-60 one-dose screen, 48 h (100 = growth as untreated, 0 = no growth, -100 = all killed). The settings on record: 10 µM unless noted.
Regarding `C=CCn1c(C)nc2cc(Nc3nc(N4CCCC4)nc4ccccc34)ccc21`, the growth was 103%.
Consider `Cc1ccc(/C=C/c2c(C(=O)/C=C/c3ccc(Cl)cc3)c(C)nc3ccccc23)cc1`, for which the growth is -64.6% (active).
`COc1cc(/C=C/C(=O)c2cccc(-n3cc(-c4ccccc4)[nH]c3=O)c2)ccc1O`: the growth was 34.4%.
Take `C=CCOC1=CC(=O)c2ccccc2C1=O`: the growth was 83%.
As for `Cn1cc(-c2csc(-c3ccccc3)n2)c2cccnc21`, the growth is 0.882% [100 µM] (active).
On the same count and under the same terms, the same measure for `c1ccc(-c2nc([P+](c3ccccc3)(c3ccccc3)c3ccccc3)c(N3CCOCC3)o2)cc1`: 13.2%; for `O=C(COc1ccc(/C=C2\Oc3ccccc3C2=O)cc1)Nc1nc2c(s1)CCCC2`: 65.5%; for `COc1ccc(C2c3ccc4ccccc4c3Oc3nc(C)[nH]c(=O)c32)cc1` (stereo unspecified): 92.3%.
As to `CN(C)c1ccc(-c2ccc3[nH]c(=O)nc(-c4ccccc4)c3c2)cn1`, the growth is 47.9%.
With `O=C1/C(=C\c2c[nH]c3ccccc23)c2ccccc2N1c1c(Cl)cccc1Cl`, the growth was 3.26% (active).
As to `Cc1cc(/C=C\c2ccc3ccccc3[n+]2C)c(O)c2ncccc12`, the growth is 6.11% (active).
On to `O=C1N=c2cc3c(cc2=C/C1=C/c1sc(=S)n(CCc2ccc(O)cc2)c1O)OCCO3`, for which the growth was 6.54% (active).
With `N#Cc1nc(C#N)c(Sc2ccccc2)c(Sc2ccccc2)c1Sc1ccccc1`, the growth is -78% (active).
Still for that read-out and setting: the same measure for `Cc1cc(NCCCCNc2ccnc3cc(Cl)ccc23)nc(Nc2ccc(C(=O)N3CCCC3)cc2)n1`: 60.7%; for `CC(C)CCC[C@@H](C)[C@H]1CC[C@H]2[C@@H](Nc3ccc(O)cc3)CCC[C@]12C`: 78.8%.
On the same count and under the same terms, the same measure for `O=C(c1ccccc1)c1c(/C=C/c2ccc(Cl)cc2)nc2ccccc2c1/C=C/c1cccs1`: 93.8%.
Same read-out and setting: the same measure for `CC(=O)n1c(-c2ccc(Cl)cc2)nc2c(c1=O)C(c1ccc(Cl)cc1)c1sc3c(Cl)cccc3c1O2` (stereo unspecified): 23.4%.
For `CN1CCN(CCCOc2ccc3nc(Nc4ccc(F)c(F)c4)ccc3c2)CC1`, the growth was 44.3%.
Consider `CS(=O)c1cccc(-c2ccc3nc(N)n(-c4ccc(C(F)(F)F)cc4)c(=O)c3c2)c1` (stereo unspecified), for which the growth was 105%.
On the same count and under the same terms, with `COc1ccc2[nH]c(O)c(/C=c3/cc4c(c(-c5ccc(F)c(OC)c5)n3)=Nc3ccccc3-4)c2c1` the figure was 52.2%; with `CC(=O)C(C)Cc1cc2c(cc1C)C(C)(C)CCC2(C)C` (stereo unspecified), 104%.
For the molecule `COc1cc(/C=C2\C(=O)ON=C2C)cc(OC)c1OC`, the growth is 96.9%.
On to `CCCCn1c(=O)c2c(nc3n2CCCN3CCc2ccc(OCC(=O)NCCN(CC)CC)cc2)n(CCCC)c1=O`, for which the growth was 78.3%.
Take `COc1cc2c(cc1-c1c(C)noc1C)ncc1nc(C3CCC(F)(F)CC3)n(C3CCC(OC(F)F)CC3)c12` (stereo unspecified): the growth was 66.2%.
On to `CCN(CCNc1ccc(C)c2sc3ccccc3c(=O)c12)CC(C)(C)O`, for which the growth is 79.7%.
For `CCCCCCCCCCCCCCCCCCOc1ccccc1CC(=O)OCCC[N+](C)(C)C`, the growth is 67.5%.
As for `COc1ccc(C(=NN=C(N)N)c2ccc(OC)cc2)cc1`, the growth is 37.6%.
For the molecule `Cc1c(C(=O)N[C@@H](Cc2ccccc2)C(=O)C(=O)NCCc2ccccc2)[nH]c2ccccc2c1=O`, the growth is 101%.
Take `CC1(c2ccccc2)NC(=O)N(NC(=O)CSc2nc(-c3cccs3)nc3ccccc23)C1=O` (stereo unspecified): the growth is 91.5%.
`CCN(CC)Cc1cccc(C(=O)OC)c1`: the growth was 96.6%.
Take `CCCCc1ccc(Nc2ccc(Nc3ccc(CCCC)cc3S(=O)(=O)O)c3c2C(=O)c2ccccc2C3=O)c(S(=O)(=O)O)c1`: the growth is 94.5%.
In the case of `O=C(Nc1ccc(Cl)cc1)Nc1ccc(Cl)c(C(F)(F)F)c1`, the growth is 0.165% (active).
The same measure, in the same setting: with `COc1cc(/C=N/Nc2ncc(-c3cc4cc5c(cc4o3)OCO5)s2)cc(OC)c1OC` the figure was 74.3%; with `COc1ccc(-c2nc3c(N)c(CO)c(C)nc3o2)cc1`, 112%; with `c1ccc(Nc2nc(-c3ccccn3)cs2)nc1`, 1.7% (active).
Consider `Cc1ccc(S(=O)(=O)Oc2cc(OS(=O)(=O)c3ccc(C)cc3)cc(OS(=O)(=O)c3ccc(C)cc3)c2)cc1`, for which the growth is 114%.
`COc1ccc(NC(=O)c2nc(-c3cc(OC)c(OC)c(OC)c3)n(-c3cccc4ccccc34)n2)cc1OC`: the growth was 30.6%.
On the same count and under the same terms, the same measure for `COc1ccc(C2C(c3nn[nH]n3)=C(N)Oc3c2ccc2ccccc32)cc1` (stereo unspecified): 68.6%.

A further experiment relates to CAKI-1 renal. The description is as above. Conditions: 10 µM unless noted.
Consider `C=CCn1c(C)nc2cc(Nc3nc(N4CCCC4)nc4ccccc34)ccc21`, for which the growth was 84.9%.
Consider `Cc1ccc(/C=C/c2c(C(=O)/C=C/c3ccc(Cl)cc3)c(C)nc3ccccc23)cc1`, for which the growth was -4.17% (active).
For `COc1cc(/C=C/C(=O)c2cccc(-n3cc(-c4ccccc4)[nH]c3=O)c2)ccc1O`, the growth is 45.8%.
Consider `C=CCOC1=CC(=O)c2ccccc2C1=O`, for which the growth was 101%.
Take `Cn1cc(-c2csc(-c3ccccc3)n2)c2cccnc21`: the growth is -32.4% [100 µM] (active).
With `c1ccc(-c2nc([P+](c3ccccc3)(c3ccccc3)c3ccccc3)c(N3CCOCC3)o2)cc1`, the growth was 50.9%.
As for `O=C(COc1ccc(/C=C2\Oc3ccccc3C2=O)cc1)Nc1nc2c(s1)CCCC2`, the growth is -98.4% (active).
Regarding `COc1ccc(C2c3ccc4ccccc4c3Oc3nc(C)[nH]c(=O)c32)cc1` (stereo unspecified), the growth was 73.9%.
Consider `CN(C)c1ccc(-c2ccc3[nH]c(=O)nc(-c4ccccc4)c3c2)cn1`, for which the growth is 49.6%.
As to `O=C1/C(=C\c2c[nH]c3ccccc23)c2ccccc2N1c1c(Cl)cccc1Cl`, the growth is -38.6% (active).
Turning to `Cc1cc(/C=C\c2ccc3ccccc3[n+]2C)c(O)c2ncccc12`, the growth was -0.345% (active).
Consider `O=C1N=c2cc3c(cc2=C/C1=C/c1sc(=S)n(CCc2ccc(O)cc2)c1O)OCCO3`, for which the growth was 59.7%.
Turning to `N#Cc1nc(C#N)c(Sc2ccccc2)c(Sc2ccccc2)c1Sc1ccccc1`, the growth is 17.7%.
Turning to `Cc1cc(NCCCCNc2ccnc3cc(Cl)ccc23)nc(Nc2ccc(C(=O)N3CCCC3)cc2)n1`, the growth was 97.1%.
The same measure, in the same setting: the same measure for `CC(C)CCC[C@@H](C)[C@H]1CC[C@H]2[C@@H](Nc3ccc(O)cc3)CCC[C@]12C`: 37.7%; for `O=C(c1ccccc1)c1c(/C=C/c2ccc(Cl)cc2)nc2ccccc2c1/C=C/c1cccs1`: 81.2%; for `CC(=O)n1c(-c2ccc(Cl)cc2)nc2c(c1=O)C(c1ccc(Cl)cc1)c1sc3c(Cl)cccc3c1O2` (stereo unspecified): 7.82% (active).
Still for that read-out and setting: with `CN1CCN(CCCOc2ccc3nc(Nc4ccc(F)c(F)c4)ccc3c2)CC1` the figure was 73.3%.
Consider `CS(=O)c1cccc(-c2ccc3nc(N)n(-c4ccc(C(F)(F)F)cc4)c(=O)c3c2)c1` (stereo unspecified), for which the growth was 96.3%.
With `COc1ccc2[nH]c(O)c(/C=c3/cc4c(c(-c5ccc(F)c(OC)c5)n3)=Nc3ccccc3-4)c2c1`, the growth is 88.3%.
Take `CC(=O)C(C)Cc1cc2c(cc1C)C(C)(C)CCC2(C)C` (stereo unspecified): the growth was 97.6%.
As for `COc1cc(/C=C2\C(=O)ON=C2C)cc(OC)c1OC`, the growth is 91.5%.
Still for that read-out and setting: the same measure for `CCCCn1c(=O)c2c(nc3n2CCCN3CCc2ccc(OCC(=O)NCCN(CC)CC)cc2)n(CCCC)c1=O`: 77.6%.
In the case of `COc1cc2c(cc1-c1c(C)noc1C)ncc1nc(C3CCC(F)(F)CC3)n(C3CCC(OC(F)F)CC3)c12` (stereo unspecified), the growth was 52.1%.
On the same count and under the same terms, the same measure for `CCN(CCNc1ccc(C)c2sc3ccccc3c(=O)c12)CC(C)(C)O`: 79%; for `CCCCCCCCCCCCCCCCCCOc1ccccc1CC(=O)OCCC[N+](C)(C)C`: 43.6%; for `COc1ccc(C(=NN=C(N)N)c2ccc(OC)cc2)cc1`: 73.4%.
Regarding `Cc1c(C(=O)N[C@@H](Cc2ccccc2)C(=O)C(=O)NCCc2ccccc2)[nH]c2ccccc2c1=O`, the growth was 95.9%.
For `CC1(c2ccccc2)NC(=O)N(NC(=O)CSc2nc(-c3cccs3)nc3ccccc23)C1=O` (stereo unspecified), the growth was 72.3%.
For the molecule `CCN(CC)Cc1cccc(C(=O)OC)c1`, the growth is 97.2%.
As to `CCCCc1ccc(Nc2ccc(Nc3ccc(CCCC)cc3S(=O)(=O)O)c3c2C(=O)c2ccccc2C3=O)c(S(=O)(=O)O)c1`, the growth is 95.6%.
Same read-out and setting: with `O=C(Nc1ccc(Cl)cc1)Nc1ccc(Cl)c(C(F)(F)F)c1` the figure was 8.5% (active); with `COc1cc(/C=N/Nc2ncc(-c3cc4cc5c(cc4o3)OCO5)s2)cc(OC)c1OC`, 64.2%; with `COc1ccc(-c2nc3c(N)c(CO)c(C)nc3o2)cc1`, 97%.
Same read-out and setting: with `c1ccc(Nc2nc(-c3ccccn3)cs2)nc1` the figure was -13.3% (active).
`Cc1ccc(S(=O)(=O)Oc2cc(OS(=O)(=O)c3ccc(C)cc3)cc(OS(=O)(=O)c3ccc(C)cc3)c2)cc1`: the growth is 84.2%.
Consider `COc1ccc(NC(=O)c2nc(-c3cc(OC)c(OC)c(OC)c3)n(-c3cccc4ccccc34)n2)cc1OC`, for which the growth is 20.1%.
As to `COc1ccc(C2C(c3nn[nH]n3)=C(N)Oc3c2ccc2ccccc32)cc1` (stereo unspecified), the growth is 34.3%.
